Source: PubChem BioAssay (NMMLSC)
RPL19A TOR yeast: RPL19A-GFP expression modulators in yeast, primary screen, cell-based, S. cerevisiae, multiplex flow cytometry, MLPCN; 330,000 compounds, 0.3% hits; percent response vs DMSO, % at 10 µM; S. cerevisiae RPL19A-GFP strain, 3 h; hits give low values;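 active = percent response vs DMSO below 50%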;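 note: median channel GFP fluorescence of the barcoded RPL19A-GFP strain; lower means less RPL19A-GFP as with rapamycin TOR inhibition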
LAP4 TOR yeast: modulators of LAP4-GFP expression in yeast, primary screen, S. cerevisiae, multiplex flow cytometry, MLPCN library | 320,000 compounds, 0.34% hits | AID 2023, 2009 | 3 h; median GFP as percent of DMSO wells | GFP response vs DMSO, % at 10 µM;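 active = GFP response vs DMSO above a set limit, about the screen mean plus 3 SD, cut at about 150% in these data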
CIT2 TOR yeast: modulators of CIT2-GFP expression in yeast, primary screen, S. cerevisiae, GFP fusion, multiplex flow cytometry, MLPCN library; GFP response vs DMSO, % at 10 µM; S. cerevisiae CIT2-GFP strain, 3 h; 100 means same as DMSO wells; 320,000 compounds, 0.065% hits;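 active = GFP response relative to DMSO above a set limit, near the screen mean plus 3 SD, cut at about 150% in these data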;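 note: ratio of well median GFP fluorescence to mean of DMSO wells on the plate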
MEP2-GFP yeast: modulators of MEP2-GFP levels in yeast, primary screen, S. cerevisiae, multiplex flow cytometry, MLPCN library; S. cerevisiae MEP2-GFP strain, 3 h; 100% = DMSO control level; GFP response vs DMSO, % at 10 µM; 330,000 compounds, 0.51% hits;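 active = GFP response versus DMSO above a set limit, roughly screen mean plus 3 SD, cut at about 180% in these data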;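 note: median GFP fluorescence of the barcode-gated MEP2-GFP cells per well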
AGP1-GFP MLPCN: modulators of AGP1-GFP expression in yeast TOR pathway, primary screen, cell-based, multiplex flow cytometry, S. cerevisiae, MLPCN library; 3 h; GFP as percent of DMSO wells; GFP response vs DMSO, % at 10 µM; AID 2066, 2009; 320,000 compounds, 0.02% hits;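 active = GFP response relative to DMSO above a set limit, near screen average plus 3 SD, cut at about 150% in these data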;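 note: median GFP channel fluorescence of the gated AGP1 strain per well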
Efflux pump inh: inhibitors of Candida efflux pumps in yeast, primary screen, S. cerevisiae, Nile Red, multiplex. 330,000 compounds, 0.44% hits. S. cerevisiae Candida pump triplex. inhibition, % at 10 µM;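 active = plate passing quality check with inhibition over a set limit, or well fluorescence over plate mean plus 4 SD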;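 note: Nile Red retained in pooled yeast measured as flow cytometry median fluorescence; higher means more Nile Red kept so more efflux inhibition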
Cmpd fluor yeast: counter-screen for efflux pump inhibitors: compound fluorescence | shares compounds with Efflux pump inh | S. cerevisiae AD/pABC3, flow cytometry | fluorescence ratio to DMSO, % at 10 µM | 1,700 compounds, 4% hits;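 active = fluorescence ratio to DMSO above its plate's cutoff, the plate mean ratio plus 5 SD, cut at about 210% in these data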;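 note: unstained yeast with no Nile Red so the signal is compound autofluorescence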
CaMdr1 efflux inh: inhibitors of Candida albicans Mdr1 efflux, confirmation, flow cytometry, singleplex, Cherry Pick1 set; inhibition, % at 10 µM; shares compounds with Efflux pump inh; AID 588518, 2011; S. cerevisiae AD/CaMDR1, Nile Red efflux; 1,700 compounds, 1% hits; in the data active = inhibition above about 26%;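 note: higher means more Nile Red retained so more efflux inhibition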
Cdr2 pump inh: inhibitors of Candida albicans Cdr2 efflux pump, confirmation, S. cerevisiae AD/CaCDR2, flow cytometry, cherry pick 1, singleplex. shares compounds with Efflux pump inh. Nile Red retention. Nile Red retention ratio vs DMSO, % at 10 µM. 1,700 compounds, 4% hits. AID 588520, 2011; in the data active = Nile Red retention ratio vs DMSO above about 190%;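 note: higher ratio means more blocking of Cdr2 efflux of the dye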
CaCdr1 efflux inh: inhibitors of Candida albicans Cdr1 efflux pump, confirmation, S. cerevisiae AD/CaCDR1, flow cytometry, cherry pick 1, singleplex; shares compounds with Efflux pump inh; Nile Red efflux; inhibition, % at 10 µM; 1,700 compounds, 1% hits;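 active = inhibition above the screen-wide mean plus twice its standard deviation, cut at about 32% in these data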
Hits are given with their value; n = inactive; u = inconclusive; x = not tested or not shown; + = active, no number. In the library only some 1.3% were active in any assay of this set; here they are far more common.

SMILES	RPL19A TOR yeast	LAP4 TOR yeast	CIT2 TOR yeast	MEP2-GFP yeast	AGP1-GFP MLPCN	Efflux pump inh	Cmpd fluor yeast	CaMdr1 efflux inh	Cdr2 pump inh	CaCdr1 efflux inh
COc1cc(S(=O)(=O)Nc2ccccn2)ccc1F	n	n	n	n	n	0.7	n	n	n	n
CCc1cc2c(=O)n(Cc3ccccc3)c(SC3CCOC3=O)nc2s1 (configuration not stated)	n	n	n	n	n	0.9	n	n	n	n
CC(C)CCN1CCC(n2nccc2NC(=O)C2CCOC2)CC1 (configuration not stated)	n	n	n	n	n	1.4	n	n	n	n
Cc1cc(=O)oc2cc(OC(C(=O)O)c3ccccc3)ccc12 (configuration not stated)	n	n	n	n	n	1.1	n	n	n	n
CCN(C[C@H]1N[C@@](C)(C(=O)OC)[C@H]2C(=O)N(C)C(=O)[C@@H]12)C(=O)COC	n	n	n	n	n	n	x	x	x	x
O=C(Nc1ccc(Cl)cc1Cl)c1ccc2c(c1)OCCO2	n	n	n	n	n	n	x	x	x	x
NS(=O)(=O)c1cc(C(=O)NCC2CCCCC2)ccc1Cl	n	n	n	n	n	n	x	x	x	x
Cc1cccc(C)c1OCc1cc(C(=O)N2CCNC(=O)C2)no1	n	n	n	n	n	n	n	n	n	n
Cc1ccccc1C(=O)N=c1c(C#N)cc2c(=O)n3cccc(C)c3nc2n1Cc1ccco1	n	n	u	n	n	n	x	x	x	x
Cc1cc(C(=O)N/N=C/c2cccc([N+](=O)[O-])c2)c2ccccc2n1	n	n	n	n	n	8.3	845.4	60.3	n	n
O=S1OCCN1c1ccccc1 (configuration not stated)	n	n	n	n	n	n	x	x	x	x
O=C(CCCc1ccccc1)Nc1cccc([N+](=O)[O-])c1	n	n	n	n	n	0.8	n	n	n	n
CCOC(=O)C1=C(C)Nc2ccccc2N=C1NC(=O)c1oc2ccccc2c1COC	n	n	n	n	n	n	x	x	x	x
COc1ccc(CNC(=O)CCCn2c(=S)[nH]c3cc4c(cc3c2=O)OCO4)cc1	n	n	n	n	n	n	x	x	x	x
O=c1[nH]c(C2CCN(S(=O)(=O)c3ccc4c(c3)OCCO4)CC2)nc2c1nnn2Cc1cccc(F)c1	n	n	n	n	n	3.2	n	n	n	n
CCN(CC(=O)Nc1ccc(NC(C)=O)cc1)C(=O)c1ccc(=O)n(C)n1	n	n	n	n	n	n	x	x	x	x
O=c1[nH]c(CSc2ccccn2)nc2ccccc12	n	n	n	n	n	n	x	x	x	x
Cc1cc(C)c(NC(=O)Cn2c(=O)n(Cc3ccco3)c(=O)c3ccccc32)c(C)c1	n	n	n	n	n	1.1	n	n	n	n
Cn1c(N2CCN(C(=O)Nc3ccc(F)cc3)CC2)nc2ccccc21	n	n	n	n	x	n	x	x	x	x
Cc1cccc(CS(=O)(=O)Cc2ccc(C(=O)NCc3ccco3)o2)c1	n	n	n	n	n	13	n	n	n	n
Cc1ccc(C(C)(C)C)cc1S(=O)(=O)N1CCC(C(=O)N2CCN(c3ccc(O)cc3)CC2)CC1	n	n	n	n	n	0.8	n	n	n	n
CCSc1cc(N2CCCC2)nc(-c2ccc(Cl)cc2)n1	n	n	n	n	n	n	n	n	n	n
Cc1cc(Cl)ccc1Oc1ncc(CN2CCN(c3ccccc3)CC2)s1	n	n	n	n	n	0.5	n	n	n	n
CCC1=NN2C(=N)/C(=C/c3c(C)nn(-c4ccccc4)c3Cl)C(=O)N=C2S1	n	n	n	n	n	23	n	n	n	n
COc1cc(C(C)=O)ccc1OCC(=O)Nc1ccc(Cl)c(S(=O)(=O)N2CCOCC2)c1	n	n	n	n	n	1.0	n	n	n	n
SMILES	RPL19A TOR yeast	LAP4 TOR yeast	CIT2 TOR yeast	MEP2-GFP yeast	AGP1-GFP MLPCN	Efflux pump inh	Cmpd fluor yeast	CaMdr1 efflux inh	Cdr2 pump inh	CaCdr1 efflux inh
O=C(c1cccc(F)c1)N1CCN(C(=O)c2cc3ncc(Br)cn3n2)CC1	n	n	n	n	n	14	n	n	n	n
Cc1nn(Cc2cccc(C(=O)NC34CC5CC(CC(C5)C3)C4)c2)c(C)c1Br	n	n	n	n	n	0.3	n	n	n	n
O=C(O)c1nccnc1C(=O)N1CCN(c2ccccc2)CC1	n	n	n	n	n	1.9	n	n	n	n
Cc1ccccc1Nc1nnc(-c2ccc(C(=O)NCCO)cc2)c2ccccc12	n	n	n	n	n	1.0	n	n	n	n
CCN1C(=O)c2cccc3c(S(=O)(=O)N(C(=O)c4cccnc4)c4ccc(OC)cc4)ccc1c23	n	n	n	n	n	13	n	n	n	n
CN(Cc1ccccc1)C(=O)COC(=O)C1CCN(S(=O)(=O)c2ccc(Cl)c(C(F)(F)F)c2)CC1	n	n	n	n	n	n	x	x	x	x
Cc1c(NC(=O)CNCc2ccc3c(c2)OCO3)c(=O)n(-c2ccccc2)n1C	n	n	n	n	n	n	x	x	x	x
NC1=NC[C@@H](Cc2ccc(O)cc2)N1CCc1cccc(F)c1	n	n	n	n	n	n	n	n	n	n
Cc1ccsc1-c1nc(C(N)=O)c2[nH]c(=O)n(-c3ccc(Cl)cc3)c2n1	n	n	n	n	n	n	n	n	n	n
CC(C)(C)c1ccc(Oc2ncccc2NC(=O)c2cccs2)cc1	n	n	n	n	n	n	x	x	x	x
CC(C)(C)c1ccc(-n2ncc3c2CCCC3NC(=O)c2cnccn2)cc1 (configuration not stated)	n	n	n	n	n	0.5	n	n	n	n
Cc1ccc2[nH]c(=O)c(CN(C(=O)c3cccc([N+](=O)[O-])c3)C(C)C)cc2c1	n	n	n	n	n	n	x	x	x	x
